Reference: PubChem BioAssay
The source made the active and inactive calls.

Key:
[1] = small molecules captured by biotinylated probe aFSTL3 – biochemical, small-molecule microarray, fluorescence 635/667, stem cell growth factor project, primary screen (AID 1064); details: higher = more signal;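 also: measures binding of the biotinylated anti-FSTL3 antibody to printed compounds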
[2] = binders from COS7 lysate, DM2A8 probe, primary screen, torsin A project, cell lysate, small-molecule microarray, fluorescence 635/667 (AID 1065); details: higher = more signal, COS7 lysate expressing mutant human TOR1A
[3] = small molecules captured by biotinylated probe aFGF2 – biochemical, small-molecule microarray, fluorescence 635/667, stem cell growth factor project, primary screen (AID 1067); details: higher = more signal;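 also: measures binding of biotinylated aFGF2 protein to printed compounds on slides; z-score merges feature fluorescence and signal-to-noise across triplicate slides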
[4] = small molecules captured by biotinylated probe aFGF10 – biochemical, small-molecule microarray, fluorescence 635/667, stem cell growth factor project, primary screen (AID 1071); details: higher = more signal;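 also: score merges 667 nm spot intensity and signal to noise from triplicate slides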
[5] = target: Neurogenic locus notch homolog protein 2 (Homo sapiens) (UniProt Q04721); assay: small molecules binding Notch2 protein – biochemical, small-molecule microarray, 635 nm fluorescence, stem cell growth factors, primary screen (AID 1073); details: higher = more signal
[6] = target: Pro-neuregulin-1, membrane-bound isoform (Homo sapiens) (UniProt Q02297); assay: small molecules binding neuregulin-1 protein – biochemical, small-molecule microarray, fluorescence 635/667, psychiatric disease protein project, primary screen (AID 1075); details: NRG1 binding, 635 nm fluorescence, higher = more signal;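 also: score combines 667 nm spot fluorescence with signal to noise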
[7] = test system: Neuregulin-1 EGF-like domain; assay: small molecules binding NRG1 EGF domain – biochemical, small-molecule microarray, 635 nm fluorescence, primary screen (AID 1081); details: higher = more signal;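 also: binding of the protein to compounds printed on small-molecule microarray slides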
[8] = FRG1 expression reporter modulators in myotubes – cell-based, C2C12 myotubes, firefly/Renilla luciferase, luminescence, FRG1 inhibition for FSHD, primary screen (AID 1084); details: FRG1 promoter luciferase, higher = more signal, called active from +8 up or from −8 down
[9] = small molecules captured by biotinylated probe aFST – biochemical, small-molecule microarray, fluorescence 635/667, stem cell growth factor project, primary screen (AID 1086); details: higher = more signal;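 also: score merges 667 nm fluorescence with signal-to-noise of each printed compound spot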
[10] = binders of probe aHhip on microarray, primary screen, stem cell growth factor project, biochemical, small-molecule microarray, fluorescence 635/667 (AID 1087); details: higher = more signal;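 also: score merges spot fluorescence at 667nm with spot signal to noise ratio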
[11] = test system: PRMT1 (protein arginine N-methyltransferase 1); assay: small molecules binding arginine methyltransferase PRMT1 – biochemical, small-molecule microarray, 635 nm fluorescence, primary screen (AID 1088); details: higher = more signal;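 also: binding of Prmt1 protein to compounds spotted on small-molecule microarray slides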
[12] = growth effects on S. cerevisiae YJM789 – YJM789 clinical isolate, OD600, 24 h, basal, primary screen (AID 1089); details: higher = more signal, called active from +8 up or from −8 down;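 also: growth of clinical yeast isolate S. cerevisiae YJM 789 seeded 1000 cells per well; test concentration not given here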
[13] = S. pombe growth modifiers, basal conditions – strain 972, OD600, 24 h, no modulator, primary screen (AID 1090);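 also: basal condition with compound alone and no growth modifier present; test concentration not given here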; details: S. pombe 972 growth, higher = more signal, called active from +8 up or from −8 down
[14] = budding yeast growth modifiers under rapamycin – strain BY4716, OD600, 96 h, primary screen (AID 1091); also: test concentration not given here; details: S. cerevisiae BY4716 + rapamycin, higher = more signal, called active from +8 up or from −8 down
[15] = target: Torsin-1A-interacting protein 2 (Homo sapiens) (UniProt Q8NFQ8); assay: small molecules binding lysate-expressed LULL1 – cell lysate, human LULL1 lysate, 635/667 nm fluorescence, primary screen (AID 1092); details: small-molecule microarray, hLULL1 lysate binding, 635 nm fluorescence; higher = more signal;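 also: probe is lysate of COS7 cells overexpressing human LULL1; score merges per-feature 667 nm fluorescence with signal-to-noise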
[16] = optical density change of DRC41 E. coli – strain DRC41, OD650, 24 h, E. coli filamentation project, primary screen (AID 1093);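 also: MC1000 strain lacking acrAB efflux and sulA so SOS filamentation is blocked; test concentration not given here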; details: E. coli DRC41 growth, higher = more signal, called active from +8 up or from −8 down
[17] = probe aLefty2 binding to arrayed compounds – biochemical, biotinylated probe, 635/667 nm fluorescence, primary screen (AID 1094); details: small-molecule microarray, higher = more signal;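 also: score merges spot fluorescence near 667 nm with spot signal-to-noise ratio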
[18] = test system: Noggin (protein binding on small-molecule microarray); assay: small molecules binding Noggin protein – biochemical, 635/667 nm fluorescence, primary screen (AID 1095); details: 635 nm fluorescence, higher = more signal;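 also: score merges 667 nm feature fluorescence with signal to noise over triplicate slides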
[19] = target: Neurogenic locus notch homolog protein 3 (Homo sapiens) (UniProt Q9UM47); assay: small molecules binding NOTCH3 protein – biochemical, 635/667 nm fluorescence, primary screen (AID 1096); details: small-molecule microarray, 635 nm fluorescence, higher = more signal
[20] = probe aEGFR binding to arrayed compounds – biochemical, biotinylated probe, 635/667 nm fluorescence, primary screen (AID 1097); details: small-molecule microarray, higher = more signal;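 also: probe is a biotinylated anti-EGFR antibody binding compounds printed on slides; score combines fluorescence near 667 nm and signal to noise of each spot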

Torsin-1A-interacting protein 2 (Homo sapiens), sequence (Q8NFQ8 whole entry, looked up): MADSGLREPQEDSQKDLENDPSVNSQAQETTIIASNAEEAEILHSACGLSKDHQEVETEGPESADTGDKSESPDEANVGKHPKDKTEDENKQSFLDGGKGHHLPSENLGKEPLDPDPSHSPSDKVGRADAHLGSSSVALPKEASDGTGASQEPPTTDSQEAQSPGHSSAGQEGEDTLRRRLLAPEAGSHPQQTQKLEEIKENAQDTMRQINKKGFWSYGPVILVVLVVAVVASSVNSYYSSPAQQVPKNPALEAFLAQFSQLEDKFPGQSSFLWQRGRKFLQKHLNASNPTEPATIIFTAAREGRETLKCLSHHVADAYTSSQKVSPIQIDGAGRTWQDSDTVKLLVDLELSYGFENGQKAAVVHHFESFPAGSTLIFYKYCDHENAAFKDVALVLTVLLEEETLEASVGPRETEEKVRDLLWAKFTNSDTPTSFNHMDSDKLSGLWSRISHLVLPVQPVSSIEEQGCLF
Pro-neuregulin-1, membrane-bound isoform (Homo sapiens), sequence (Q02297 whole entry, looked up, the tested form may be a part, canonical isoform): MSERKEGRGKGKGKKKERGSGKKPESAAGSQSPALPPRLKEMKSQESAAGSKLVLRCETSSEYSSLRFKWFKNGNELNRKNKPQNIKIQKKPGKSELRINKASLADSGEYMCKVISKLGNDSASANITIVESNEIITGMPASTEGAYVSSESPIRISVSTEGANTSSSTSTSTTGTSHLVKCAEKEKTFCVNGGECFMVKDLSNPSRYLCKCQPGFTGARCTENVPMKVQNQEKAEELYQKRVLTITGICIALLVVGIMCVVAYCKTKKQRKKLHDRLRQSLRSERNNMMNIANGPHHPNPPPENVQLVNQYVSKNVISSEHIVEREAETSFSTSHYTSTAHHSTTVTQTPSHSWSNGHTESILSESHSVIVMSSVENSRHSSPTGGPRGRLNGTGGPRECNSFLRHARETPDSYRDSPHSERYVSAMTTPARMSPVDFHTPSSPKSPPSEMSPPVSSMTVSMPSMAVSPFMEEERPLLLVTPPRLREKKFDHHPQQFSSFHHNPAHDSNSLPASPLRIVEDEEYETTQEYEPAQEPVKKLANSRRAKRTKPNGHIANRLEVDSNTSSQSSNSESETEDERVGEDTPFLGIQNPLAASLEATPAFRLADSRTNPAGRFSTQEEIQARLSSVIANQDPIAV
Neurogenic locus notch homolog protein 2 (Homo sapiens), sequence (Q04721 whole entry, looked up, canonical isoform): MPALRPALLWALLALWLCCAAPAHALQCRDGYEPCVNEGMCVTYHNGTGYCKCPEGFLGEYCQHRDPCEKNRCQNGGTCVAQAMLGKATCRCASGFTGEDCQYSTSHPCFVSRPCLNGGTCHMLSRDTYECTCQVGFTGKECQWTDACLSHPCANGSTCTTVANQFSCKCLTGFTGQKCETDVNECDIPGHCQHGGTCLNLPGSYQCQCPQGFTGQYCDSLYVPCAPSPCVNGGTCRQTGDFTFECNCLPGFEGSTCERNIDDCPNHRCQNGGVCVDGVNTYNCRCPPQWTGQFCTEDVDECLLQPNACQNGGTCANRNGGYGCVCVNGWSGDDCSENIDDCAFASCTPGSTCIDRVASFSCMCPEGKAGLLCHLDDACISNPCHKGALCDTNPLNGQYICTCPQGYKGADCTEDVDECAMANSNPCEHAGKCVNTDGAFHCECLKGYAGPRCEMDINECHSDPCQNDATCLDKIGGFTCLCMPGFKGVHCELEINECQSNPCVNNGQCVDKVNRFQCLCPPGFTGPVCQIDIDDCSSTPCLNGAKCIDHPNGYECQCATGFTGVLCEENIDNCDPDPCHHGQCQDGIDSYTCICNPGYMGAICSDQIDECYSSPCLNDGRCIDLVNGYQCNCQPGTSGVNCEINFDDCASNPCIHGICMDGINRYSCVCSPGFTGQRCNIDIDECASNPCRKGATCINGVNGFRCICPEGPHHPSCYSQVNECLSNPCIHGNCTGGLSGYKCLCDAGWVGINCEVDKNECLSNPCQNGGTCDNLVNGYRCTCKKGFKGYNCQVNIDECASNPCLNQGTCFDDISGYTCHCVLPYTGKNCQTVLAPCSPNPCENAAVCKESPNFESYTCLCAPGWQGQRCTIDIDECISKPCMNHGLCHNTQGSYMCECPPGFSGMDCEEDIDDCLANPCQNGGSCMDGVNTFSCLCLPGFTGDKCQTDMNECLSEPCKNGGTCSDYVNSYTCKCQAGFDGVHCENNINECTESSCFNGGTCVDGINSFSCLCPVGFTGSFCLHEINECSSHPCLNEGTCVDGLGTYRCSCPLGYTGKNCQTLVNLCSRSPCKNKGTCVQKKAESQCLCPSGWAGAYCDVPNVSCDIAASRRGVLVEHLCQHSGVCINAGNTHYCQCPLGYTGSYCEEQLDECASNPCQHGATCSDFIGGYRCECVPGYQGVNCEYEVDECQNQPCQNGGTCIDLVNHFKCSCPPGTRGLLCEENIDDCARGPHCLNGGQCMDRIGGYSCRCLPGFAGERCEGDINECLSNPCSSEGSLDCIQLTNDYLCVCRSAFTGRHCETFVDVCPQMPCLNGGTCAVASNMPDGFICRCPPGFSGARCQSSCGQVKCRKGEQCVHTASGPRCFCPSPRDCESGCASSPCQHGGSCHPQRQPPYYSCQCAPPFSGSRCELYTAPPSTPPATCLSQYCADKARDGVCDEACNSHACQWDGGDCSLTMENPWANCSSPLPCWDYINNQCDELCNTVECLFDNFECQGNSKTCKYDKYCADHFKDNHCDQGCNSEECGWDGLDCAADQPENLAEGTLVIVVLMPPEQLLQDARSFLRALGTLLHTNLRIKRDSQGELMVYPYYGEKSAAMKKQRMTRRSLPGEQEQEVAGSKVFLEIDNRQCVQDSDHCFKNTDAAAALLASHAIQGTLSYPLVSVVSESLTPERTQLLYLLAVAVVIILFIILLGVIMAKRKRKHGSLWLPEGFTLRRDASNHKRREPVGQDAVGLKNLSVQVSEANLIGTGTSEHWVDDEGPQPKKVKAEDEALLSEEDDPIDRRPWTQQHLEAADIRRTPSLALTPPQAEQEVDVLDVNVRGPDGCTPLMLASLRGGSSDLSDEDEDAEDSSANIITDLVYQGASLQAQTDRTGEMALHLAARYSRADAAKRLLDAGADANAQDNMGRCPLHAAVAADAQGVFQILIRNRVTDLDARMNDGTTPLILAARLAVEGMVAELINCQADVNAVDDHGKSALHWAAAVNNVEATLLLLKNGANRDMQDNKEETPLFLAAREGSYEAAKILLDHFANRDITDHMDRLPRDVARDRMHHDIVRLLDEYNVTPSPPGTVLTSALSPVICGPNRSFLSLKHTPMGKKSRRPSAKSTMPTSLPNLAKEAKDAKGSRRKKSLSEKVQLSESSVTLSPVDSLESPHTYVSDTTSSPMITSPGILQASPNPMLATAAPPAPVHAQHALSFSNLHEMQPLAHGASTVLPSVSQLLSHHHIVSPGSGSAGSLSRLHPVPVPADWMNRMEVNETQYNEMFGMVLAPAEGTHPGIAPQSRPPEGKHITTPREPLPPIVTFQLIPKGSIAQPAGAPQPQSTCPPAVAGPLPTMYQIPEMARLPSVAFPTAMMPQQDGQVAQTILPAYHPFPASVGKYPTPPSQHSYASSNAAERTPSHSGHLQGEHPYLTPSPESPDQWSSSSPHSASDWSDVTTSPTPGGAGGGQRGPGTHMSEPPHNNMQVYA

Compound	composite z-score [1]	composite z-score [2]	composite z-score [3]	composite z-score [4]	composite z-score [5]	composite z-score [6]	composite z-score [7]	z-score [8]	composite z-score [9]	composite z-score [10]	composite z-score [11]	z-score [12]	z-score [13]	z-score [14]	composite z-score [15]	z-score [16]	composite z-score [17]	composite z-score [18]	composite z-score [19]	composite z-score [20]
COC(=O)c1ccc([C@H](NC(=O)c2ccccc2)[C@]2(C)C[C@H]2C2CCCCC2)cc1	0.735	-0.678	0.056	0.172	1.22	1.18	0.678	-1 (inactive)	0.86	0.245	0.0232	0.696 (inactive)	1.52 (inactive)	-1.23 (inactive)	3.03	-1.38 (inactive)	0.223	-0.178	1.05	-0.116
CN(C)CCCCNC(=O)[C@H]1C[C@H]2C(=O)N[C@@H](Cc3ccccc3)C(=O)N2[C@H]1c1cccc(OCCO)c1	0.863	0.46	-0.158	-0.436	-0.252	0.136	0.606	3.32 (inactive)	-0.549	0.0092	0.193	-1.11 (inactive)	0.0737 (inactive)	-0.247 (inactive)	0.33	1.13 (inactive)	-0.0924	0.622	0.307	-0.0512
CC(C)C[C@H]1NC(=O)[C@@]23C(=O)N[C@@H](Cc4ccccc4)C2[C@H](C)[C@@]2(C)O[C@H]2C3/C=C/C/C=C\CNC(=O)[C@@H]2CCCN2C1=O (stereo not given in full)	-0.504	-0.39	-0.078	0.774	0.303	0.912	0.665	0.31 (inactive)	0.52	-0.0645	1.52	-0.397 (inactive)	-1.08 (inactive)	-0.579 (inactive)	1.58	-1.14 (inactive)	-0.147	0.588	0.696	-0.008
CN1C(=O)C2C=CC(C(O)c3ccc(-c4ccccc4)s3)N(Nc3ccccc3)C2C1=O (stereo not given)	0.876	0.358	0.0754	0.454	1.67	1.43	1.09	0.0583 (inactive)	1.15	0.245	0.932	-1.29 (inactive)	0.447 (inactive)	0.164 (inactive)	2.91	-0.576 (inactive)	0.182	-0.399	1.11	-0.0043
COc1ccc(CCNC(=O)[C@@]2(C)c3ccccc3C(=O)N(Cc3cc(C(F)(F)F)cc(C(F)(F)F)c3)[C@H]2c2ccc(CO)cc2)cc1	1.42	1.35	0.383	-0.27	-0.57	1.73	1.3	-1.62 (inactive)	0.169	1.69	1.53	0.182 (inactive)	-0.836 (inactive)	1.09 (inactive)	1.7	1.02 (inactive)	0.795	0.179	0.0336	0.577
CCCC[C@H]1OB(O)C[C@H]2C1=C(C)C[C@H]1C(=O)C=CC(=O)[C@H]12	-0.567	-0.0474	-0.0887	0.309	0.425	0.532	0.698	0.358 (inactive)	0.189	0.176	1.24	0.111 (inactive)	-15.4 (active)	-0.0407 (inactive)	1.01	-0.0396 (inactive)	-0.0916	0.782	1.04	-0.071
COCCOC(=O)N1C(=O)[C@@]2(c3cc(C#CCNC(N)=O)ccc31)[C@H](C(=O)NC[C@H](O)c1ccccc1)[C@H]1C(=O)O[C@H](c3ccccc3)[C@H](c3ccccc3)N1[C@@H]2c1ccc(OCCO)cc1	0.102	0.249	0.0198	0.656	0.431	0.634	0.877	0.769 (inactive)	0.538	-0.0994	1.55	2.39 (inactive)	1.54 (inactive)	4.57 (inactive)	2.5	0.383 (inactive)	-0.0083	0.683	1.16	-0.0828
CC(C)CNC(=O)[C@@H]1c2ccccc2C(=O)N(C(C)C)[C@H]1c1ccc(CO)cc1	0.172	-0.0466	-0.138	-0.466	-0.811	-0.566	1.41	-0.981 (inactive)	-0.117	-0.261	0.12	-1.37 (inactive)	0.0396 (inactive)	-0.421 (inactive)	2.33	0.794 (inactive)	-0.166	0.126	0.0151	-0.246
CC(C)C[C@H]1NC(=O)[C@H](Cc2ccccc2)NC(=O)[C@@]23C(=O)N[C@@H](Cc4ccccc4)C2[C@H](C)[C@@]2(C)O[C@H]2C3/C=C/C/C=C\CNC1=O (stereo not given in full)	-0.263	0.919	-0.116	0.461	0.777	1.03	1.05	2.48 (inactive)	0.089	0.0626	1.21	-1.12 (inactive)	-0.667 (inactive)	-0.302 (inactive)	1.46	-1.03 (inactive)	-0.123	0.426	0.852	-0.0968
CC(C)C(=C=CC[C@@H](O)c1ccc(OCCO)cc1)CCO	-0.226	-0.0605	-0.128	0.127	-0.0765	0.346	0.402	0.0636 (inactive)	-0.315	0.0505	0.693	-1.21 (inactive)	-1.32 (inactive)	-1.4 (inactive)	-0.0081	1.23 (inactive)	-0.225	0.96	0.271	-0.146
